Reference: PubChem BioAssay (NCATS)
Records with an inconclusive call do not appear. A call without a number means that no potency is given here. Calls of active or inactive are those of the source. Calls come from the whole dose curve; as a rule, active = well fitted curve in the direction sought with a large enough effect; inconclusive = small, poorly fitted or top-dose-only effect, or another doubt; inactive = no such curve, though single readings can be large; an effect the other way counts as inactive or inconclusive.

Tests used:
[1] = Confirmatory screen GU Rhodamine qHTS for Zika virus inhibitors qHTS (AID 1347157); note: potency is the fitted concentration of half-maximal effect; nearly all actives have a fitted effect of over 70% in size
Summary of the method: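 Percent inhibition derives from the 15-min fluorescence change (ex 480, em 540 nm), normalized to no-enzyme and no-inhibitor wells. Reactions contained 25 nM NS2B-NS3 complex and 1.5 microM substrate in 10 mM Tris-HCl pH 8.0.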

[2] = tested on: Zika virus NS2B-NS3 protease (unlinked complex); assay: Primary screen GU Rhodamine qHTS for Zika virus inhibitors: Unlinked NS2B-NS3 protease assay (AID 1347159); note: potency is the fitted concentration of half-maximal effect; nearly all actives have a fitted effect of over 60% in size
Summary of the method: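 Buffer 10 mM Tris-HCl pH 8.0, 0.01% Tween 20. Unlinked protease 25 nM; compound preincubation 15 min, RT, protected from light. Substrate Rhod110, 1.5 microM; ~15% conversion in 15 min.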

[3] = tested on: Zika virus NS2B-NS3 protease (linked construct); assay: Primary screen NINDS Rhodamine qHTS for Zika virus inhibitors (AID 1347160); note: nearly all actives have a fitted effect of over 55% in size; note: potency is the fitted concentration of half-maximal effect
Summary of the method: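 Aprotinin served as in-plate control. Conditions: 25 nM linked NS2B-NS3, pH 8.0 Tris buffer, titrated compounds, 15 min preincubation and 15 min reaction with 1.5 microM Rhod110 substrate at room temperature.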

[4] = Confirmatory screen NINDS Rhodamine qHTS for Zika virus inhibitors (AID 1347161); note: potency is the fitted concentration of half-maximal effect; nearly all actives have a fitted effect of over 60% in size
Summary of the method: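 Rhodamine110-peptide cleavage (1.5 µM substrate) by 25 nM linked NS2B-NS3 enzyme at pH 8.0 (Tris, Tween 20), after 15 min RT preincubation with compounds; 15-min fluorescence change normalized to controls and Hill-fitted.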

[5] = Tertiary RLuc qRT-PCR qHTS assay for Zika virus inhibitors (AID 1347169); note: top concentration of the series differs between compounds; nearly all actives have a fitted effect of over 55% in size
Summary of the method: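 Orthogonal cell-based infection assay using recombinant ZIKV-RLuc (Cambodian) in Vero cells; compound added prior to virus at MOI 1-2. Incubation lasts 48-72 hrs at 37 degrees C before live-cell Renilla substrate is added and luminescence measured.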

[6] = tested on: Zika virus NS2B-NS3 protease (unlinked); assay: Optimization of GU AMC qHTS for Zika virus inhibitors: Unlinked NS2B-NS3 protease assay (AID 1347151); note: nearly all actives have a fitted effect of over 80% in size; note: potency is the fitted concentration of half-maximal effect
Summary of the method: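 Percent inhibition is derived from the 15-min change in AMC fluorescence, normalized against no-inhibitor and no-enzyme controls, then fitted to a 4-parameter Hill curve. Aprotinin was the intraplate control.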

[7] = tested on: Zika virus NS2B-NS3 protease; assay: Primary screen GU AMC qHTS for Zika virus inhibitors (AID 1347154); note: nearly all actives have a fitted effect of over 70% in size
Summary of the method: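 Unlinked Zika NS2B hydrophilic domain/NS3 protease domain noncovalent complex (25 nM final) in 10 mM Tris-HCl pH 8.0, 0.01% Tween 20, with AMC peptide substrate. Fluorescence (ex 340, em 450 nm) change over 15 min, room temperature; percent inhibition fitted to 4-parameter Hill equation.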

[8] = biological target: Lysine-specific demethylase 5B (Homo sapiens) (UniProt Q9UGL1); assay: Optimization screen for KDM5B Histone Demethylases FDH coupled qHTS against the LOPAC library (AID 1347166)
Lysine-specific demethylase 5B (Homo sapiens), sequence (Q9UGL1 whole entry, looked up): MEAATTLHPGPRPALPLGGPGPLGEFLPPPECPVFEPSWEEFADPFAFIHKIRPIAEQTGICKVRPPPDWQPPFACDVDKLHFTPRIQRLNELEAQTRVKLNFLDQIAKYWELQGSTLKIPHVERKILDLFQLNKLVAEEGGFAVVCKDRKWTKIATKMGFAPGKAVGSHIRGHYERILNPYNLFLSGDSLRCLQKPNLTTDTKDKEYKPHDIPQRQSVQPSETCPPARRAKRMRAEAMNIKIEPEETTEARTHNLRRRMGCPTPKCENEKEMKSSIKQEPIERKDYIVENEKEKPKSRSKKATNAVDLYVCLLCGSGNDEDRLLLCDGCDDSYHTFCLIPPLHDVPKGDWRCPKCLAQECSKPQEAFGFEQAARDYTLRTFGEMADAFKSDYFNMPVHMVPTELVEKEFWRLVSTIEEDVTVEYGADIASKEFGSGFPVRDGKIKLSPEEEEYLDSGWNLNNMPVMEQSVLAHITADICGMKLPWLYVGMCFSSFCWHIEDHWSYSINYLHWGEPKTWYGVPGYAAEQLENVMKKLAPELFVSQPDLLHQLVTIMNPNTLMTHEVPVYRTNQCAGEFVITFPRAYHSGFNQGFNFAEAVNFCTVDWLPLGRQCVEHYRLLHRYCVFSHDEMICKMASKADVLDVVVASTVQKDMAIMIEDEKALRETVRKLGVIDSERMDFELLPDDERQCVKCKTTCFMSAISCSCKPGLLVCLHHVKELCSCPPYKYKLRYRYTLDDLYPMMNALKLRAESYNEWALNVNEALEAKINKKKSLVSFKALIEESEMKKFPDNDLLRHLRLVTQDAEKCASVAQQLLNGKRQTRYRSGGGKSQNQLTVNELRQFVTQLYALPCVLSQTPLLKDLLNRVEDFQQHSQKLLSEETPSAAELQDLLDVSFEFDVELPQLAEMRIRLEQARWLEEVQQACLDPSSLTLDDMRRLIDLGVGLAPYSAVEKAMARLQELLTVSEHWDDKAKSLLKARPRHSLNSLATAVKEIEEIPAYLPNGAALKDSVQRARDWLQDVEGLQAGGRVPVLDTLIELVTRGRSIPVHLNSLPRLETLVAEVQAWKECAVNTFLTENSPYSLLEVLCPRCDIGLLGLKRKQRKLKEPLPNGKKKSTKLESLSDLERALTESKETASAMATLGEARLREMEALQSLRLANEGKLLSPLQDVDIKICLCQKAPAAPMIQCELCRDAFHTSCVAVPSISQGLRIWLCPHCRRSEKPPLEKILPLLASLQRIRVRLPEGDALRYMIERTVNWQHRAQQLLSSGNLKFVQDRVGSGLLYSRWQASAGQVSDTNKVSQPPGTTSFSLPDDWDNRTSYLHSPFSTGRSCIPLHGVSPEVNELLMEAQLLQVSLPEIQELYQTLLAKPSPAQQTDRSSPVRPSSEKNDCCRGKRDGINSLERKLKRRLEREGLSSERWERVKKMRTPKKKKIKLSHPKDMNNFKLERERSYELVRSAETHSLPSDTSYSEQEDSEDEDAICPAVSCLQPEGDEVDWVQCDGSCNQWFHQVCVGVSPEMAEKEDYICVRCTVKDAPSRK
Summary of the method: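 KDM5BDeltaAP (200nM final) in 50mM HEPES pH 7.5, 0.01% Tween-20 was preincubated with compound for 10 min at room temperature. A substrate mix of 12.5uM H3K4Me3, 25uM a-ketoglutarate, ascorbate, Fe2+, NAD+ and formaldehyde dehydrogenase was then added. NADH fluorescence (340/450 nm) was read initially and after 30 min.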

[9] = tested on: Zika virus NS2B-NS3 protease (linked construct); assay: Confirmatory screen NINDS AMC qHTS for Zika virus inhibitors (AID 1347152); note: potency is the fitted concentration of half-maximal effect; nearly all actives have a fitted effect of over 70% in size
Summary of the method: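 In this dose-response qHTS, AMC release from 10 microM Bz-Nle-KRR-AMC by 1 nM linked protease is measured over 15 minutes (about 20% conversion) at pH 8.0. Percent inhibition is fitted to a 4-parameter Hill curve.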

[10] = tested on: Zika virus NS2B-NS3 protease (linked); assay: 384 well plate NINDS AMC confirmatory qHTS for Zika virus inhibitors (AID 1347163); details: Recombinant NS2B-NS3 protease, Ac-VKTGKR-AMC fluorescence; note: potency is the fitted concentration of half-maximal effect; nearly all actives have a fitted effect of over 50% in size
Summary of the method: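 Enzyme (5, 30 or 60 nM final) first met test compounds for ~15 min. The AMC-tagged peptide Ac-VKTGKR-AMC followed at 30 microM. Fluorescence was then recorded at 25 min and scaled against no-enzyme and no-inhibitor wells.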

[11] = tested on: Zika virus NS2B-NS3 protease (linked construct); assay: 384 well plate NINDS Rhodamine confirmatory qHTS for Zika virus inhibitors (AID 1347164); note: top concentration of the series differs between compounds; nearly all actives have a fitted effect of over 65% in size
Summary of the method: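 Compounds are incubated about 15 minutes with linked protease (5, 30 or 60 nM final). Rhodamine 110-tagged Ac-LKRR substrate (10 microM final) is added and fluorescence measured after 25 minutes.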

[12] = Vero cells viability qHTS for Zika virus inhibitors (AID 1347167)
Summary of the method: (§1)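 To flag cytotoxic protease inhibitors, viability is measured by ATP-dependent luminescence (CellTiter Glo) after cells attached overnight receive compound for 24 to 48 hours in DMEM with 4% FBS.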

[13] = HepG2 cells viability qHTS for Zika virus inhibitors (AID 1347168)
Summary of the method: as §1

SMILES: COc1c(C(C)C)cc2c(c1O)[C@@]1(C(=O)O)CCCC(C)(C)C1CC2 (stereo partly drawn)
- Potency [1]: 6.85 µM (active)
- Potency [2]: 6.31 µM (active)
- Potency [3]: inactive
- Potency [4]: 9.67 µM (active)
- Potency [5]: inactive

SMILES: CC(C)(C)c1cc(C=C(C#N)C#N)cc(C(C)(C)C)c1O
- Potency [6]: 10.6 µM (active)
- Potency [7]: inactive

SMILES: O=C1CC[C@@]2(O)C3Cc4ccc(O)c5c4C2(CCN3CC2CC2)[C@H]1O5 (stereo partly drawn)
- Potency [6]: inactive
- Potency [8]: inactive

SMILES: CO[C@H]1CC=C2CCN3CCC4=C(CC(=O)OC4)[C@]23C1
- Potency [6]: inactive
- Potency [7]: inactive

SMILES: CCCCCOc1cc2c(cc1-c1cc(/C=C/C(=O)O)ccc1O)C(C)(C)CCC2(C)C
- Potency [9]: 9.87 µM (active)
- Potency [1]: 1.75 µM (active)
- Potency [2]: 2.51 µM (active)
- Potency [3]: 3.16 µM (active)
- Potency [4]: 2.21 µM (active)
- Potency [10]: 25.1 µM (active)
- Potency [11]: inactive
- outcome [12]: inactive
- outcome [13]: inactive

SMILES: Cc1[nH]c2ccc(O)cc2c1CCN
- Potency [6]: inactive
- Potency [7]: inactive

SMILES: CCCN(CCC)[C@H]1CCc2c(F)ccc(O)c2C1
- Potency [6]: inactive
- Potency [8]: inactive

SMILES: Cc1o[nH]c(=O)c1CC(N)C(=O)O (stereo not drawn)
- Potency [6]: inactive

SMILES: CN1CCC(c2c[nH]c3ccc(O)cc23)CC1
- Potency [6]: inactive
- Potency [7]: inactive
- Potency [8]: inactive
